From PubChem
Vaccinia Venus: qHTS for Stage-Specific Inhibitors of Vaccinia Orthopoxvirus: Venus Reporter Primary qHTS. Vaccinia virus Venus reporter expression, fluorescence. Potency, µM (series often up to 36.5 µM), without a hit: at the top dose activity change, negative = inhibition, most hits filed as inhibitors. 330,000 compounds, 0.46% hits. AID 720580, 2013; calls by dose curve; tested in A549 cells; also: nearly all actives have a fitted effect of over 30% in size
MARV entry inh: qHTS for inhibitors of binding or entry into cells for Marburg Virus. AID 540276, 2011. Potency, µM (series often up to 37.8 µM), without a hit: top-dose activity change, negative = inhibition, most hits filed as inhibitors. Marburg virus pseudotyped entry inhibition, cell reporter. 300,000 compounds, 1.8% hits; calls by dose curve; tested in HEK293 cells
Vaccinia mCherry: qHTS for Stage-Specific Inhibitors of Vaccinia Orthopoxvirus: mCherry Reporter Primary qHTS; Vaccinia virus mCherry reporter infection, fluorescence; Potency, µM (series often up to 36.5 µM), for inactives: at the highest dose activity change, negative = inhibition, usual class: inhibitors; 310,000 compounds, 0.63% hits; AID 720579, 2013; calls by dose curve; tested in A549 cells; also: nearly all actives have a fitted effect of over 35% in size
LASV entry inh: qHTS for Inhibitors of binding or entry into cells for Lassa Virus; 300,000 compounds, 1.2% hits; Potency, µM (series often up to 37.9 µM), inactives show at the top dose activity change, negative = inhibition, hits mostly inhibitors; Lassa virus pseudotype entry inhibition, cell reporter; calls by dose curve; tested in HEK293 cells; also: nearly all actives have a fitted effect of over 50% in size
* marks the source's active call; other numbers are inactive results; [ ] = dose if it differs, or a comment. The list is not random: actives were taken first. Their share in the collection is about 2.5%. % is scaled to controls: 0 for no effect and ±100 for the full control effect; potency is read from the fitted curve at half-maximal effect.

For NC(=S)N/N=C\c1ccc(-c2cccc(Cl)c2Cl)o1 the results were Vaccinia Venus 6.31µM*, MARV entry inh inconclusive and LASV entry inh 10.9%.
For CC(OCCN1CCCC1)(c1ccc(F)cc1)c1ccc(F)cc1 the results were Vaccinia Venus -19.9%, MARV entry inh inconclusive, Vaccinia mCherry -27.4% and LASV entry inh 2µM*.
Screening O=C(O)CSC1=c2ccccc2=NC1c1cccs1 (stereo not drawn) returned MARV entry inh 8.1%.
For Cc1cc(C(=O)O)ccc1N/C=C1\CCCC(C)C1=O (stereo not drawn) the results were Vaccinia Venus -25.8%, MARV entry inh 7.94µM* and LASV entry inh 12.6µM*.
For Cc1cccc(N2CCN(S(=O)(=O)c3ccc4c(c3)CCCN4C(=O)C3CCC3)CC2)c1C the results were Vaccinia Venus -21.8%, Vaccinia mCherry -19.0% and LASV entry inh 6.31µM*.
CSc1ccc(/C=N/NC(=O)c2ccccc2Cl)cc1 was read as Vaccinia Venus -23.0%, MARV entry inh inconclusive, Vaccinia mCherry -8.7% and LASV entry inh 8.91µM*.
For O=S(=O)(CCc1nc2ccccc2o1)c1ccc2ccccc2c1 the results were Vaccinia Venus -24.5%, MARV entry inh 12.6% and LASV entry inh -0.3%.
`Cc1ccc(C(=O)NCc2ccco2)cc1S(=O)(=O)Nc1cccc(C)c1C` gave MARV entry inh 20.6µM* and LASV entry inh inconclusive.
Screening Cn1c(SCC2CCCO2)nnc1C1CCN(Cc2ccco2)CC1 (stereo not drawn) returned Vaccinia Venus -7.6% and Vaccinia mCherry -15.8%.
COc1cc(=O)n2c(c1C(=O)N(C)Cc1nccs1)CCN(Cc1ccc(F)c(F)c1)CC2 was read as Vaccinia Venus -10.3% and Vaccinia mCherry inactive.
For CN1CCN(c2ccc(NC(=O)c3ccc([N+](=O)[O-])o3)cc2Cl)CC1 the results were Vaccinia Venus inconclusive, MARV entry inh 11.2µM*, Vaccinia mCherry 12.6µM* and LASV entry inh inconclusive.
COC1=C(Nc2ccc(O)cc2)C(=O)c2ccccc2C1=O was read as Vaccinia Venus 15.8µM*, MARV entry inh inconclusive, Vaccinia mCherry 14.1µM* and LASV entry inh inconclusive.
`O=C1[C@H]2[C@H]3[C@H](O)[C@H](O)C/C(=N\OC[C@@H](O)COCc4ccco4)[C@@H]3CC[C@H]2C(=O)N1C[C@@H]1CCCO1` gave MARV entry inh 3.6%[14.2 µM].
`Cc1cc(C)nc(NS(=O)(=O)c2ccc(NC(=S)NC(=O)C(C)(C)C)cc2)n1` gave MARV entry inh 4.2% and LASV entry inh -9.0%.
For COC(=O)C1=C(C)C(=O)[C@]2(O)c3ccccc3N(C)[C@]12C the results were MARV entry inh 18.2%[14.2 µM].
C=C1CCC[C@]2(C)C[C@H]3OC(=O)C(CNCC(OC)OC)[C@H]3CC12 (stereo partly drawn) was read as Vaccinia Venus inconclusive, MARV entry inh 3.8%[46.1 µM], Vaccinia mCherry 4.47µM* and LASV entry inh 19.6%[46.1 µM].
Screening CCC1CN(CCNC(=O)c2cccc(C(=O)OC)c2)Cc2cc(OC)ccc2O1 (stereo not drawn) returned Vaccinia Venus -2.6% and Vaccinia mCherry -14.0%.
`Cc1ccccc1C(=O)NC1CCN(Cc2ccccc2)CC1` gave Vaccinia Venus 4.8%, MARV entry inh -18.7%[46.1 µM], Vaccinia mCherry inactive and LASV entry inh -5.3%.
COc1ccc(-c2csc(NC(C)c3nc4cc(Cl)c(N5CCCCC5)cc4n3CCCO)n2)cc1 (stereo not drawn) was read as Vaccinia Venus inconclusive and Vaccinia mCherry 8.91µM*.
COc1cc(=O)n2c(c1C(=O)NC(C)c1ccco1)CCN(Cc1ccccc1C(F)(F)F)CC2 (stereo not drawn) was read as Vaccinia Venus -6.5% and Vaccinia mCherry -13.0%.
Screening Cc1cc(C(=O)CN2C(=O)c3ccccc3C2=O)c(C)n1Cc1cccs1 returned Vaccinia Venus -17.7%, MARV entry inh 6.51µM*, Vaccinia mCherry -14.7% and LASV entry inh -48.2%[14.3 µM].
For CC(=O)Nc1ccc(NC(=O)c2ccc(C)c(S(=O)(=O)Nc3cccc(C)c3)c2)cc1 the results were Vaccinia Venus -22.9%, MARV entry inh 6.31µM*, Vaccinia mCherry -16.7% and LASV entry inh -1.0%[46.1 µM].
For O=C(OCc1cn([C@H]2CN(CC3CCCCC3)[C@@H](c3ccc(Cl)cc3)C[C@H]2O)nn1)c1ccccc1 the results were MARV entry inh 14.1µM*.
For CCCCN1CC[C@H]2C=CC[C@@H](C(=O)NCc3cccnc3)[C@H]2C1=O the results were Vaccinia Venus -24.7% and Vaccinia mCherry -2.3%.
For O=C(O)c1cc(-c2ccc3c(c2)OCCO3)n[nH]1 the results were Vaccinia Venus 2.7%, MARV entry inh inconclusive, Vaccinia mCherry 0.2% and LASV entry inh 6.1%.
Screening CC(C)CCn1c(/C=C/c2ccccc2)nc2ccccc21 returned Vaccinia Venus 1.8%, MARV entry inh inconclusive, Vaccinia mCherry -6.8% and LASV entry inh 25.9%[46.1 µM].
O=C(N/N=C\c1cc(Br)ccc1O)c1ccc(S(=O)(=O)N2CCCCC2)cc1 was read as Vaccinia Venus inconclusive, MARV entry inh inconclusive, Vaccinia mCherry 5.01µM* and LASV entry inh inconclusive.
Screening CCOC(=O)N1CCN(c2ncnc3c2[nH]c2ccc(F)cc23)CC1 returned Vaccinia Venus inconclusive, MARV entry inh inconclusive, Vaccinia mCherry inconclusive and LASV entry inh 6.0%.
For O=c1c2cc(N3CCOCC3)ccc2[nH]c(=S)n1CCN1CCCC1 the results were MARV entry inh -19.7% and LASV entry inh -7.3%.
Cc1c(C(=O)N(C)Cc2cscn2)sc2ncnc(NC[C@H]3CCc4ccccc4O3)c12 was read as Vaccinia Venus -3.1% and Vaccinia mCherry 3.0%.
CCOc1ccc(NS(=O)(=O)c2ccc(C(=O)NNC(=O)c3ccccc3O)cc2)cc1 was read as Vaccinia Venus inconclusive, MARV entry inh inconclusive, Vaccinia mCherry 7.08µM* and LASV entry inh inconclusive.
`COc1ccc(C(=O)N2CCN(S(=O)(=O)c3cc(Cl)ccc3OC)CC2)cc1` gave Vaccinia Venus -14.5%, MARV entry inh -6.1%[46.1 µM] and LASV entry inh -15.8%.
Cc1nn2cc(-c3ccc(-c4ccccc4)cc3)nc2s1 was read as Vaccinia Venus -14.2%, MARV entry inh inconclusive and LASV entry inh 11.2µM*.
`COC(=O)CC1c2ccccc2C=C(C=Cc2ccc3c(c2)OCO3)N1C(=O)OC` (stereo not drawn) gave MARV entry inh -18.2%[14.2 µM] and LASV entry inh inconclusive.
Screening Cc1cc(C(=O)Nc2ccccc2-c2nc(CNC(=O)c3cc4ccccc4cn3)c(C)o2)c(C)o1 returned Vaccinia Venus 7.0% and Vaccinia mCherry -8.1%.
Screening Cc1cc(Cl)ccc1OCC(=O)NCC1Cc2cc(-c3cnccn3)ccc2O1 (stereo not drawn) returned Vaccinia Venus -19.3% and Vaccinia mCherry -29.5%.
CCCCCOC(=O)c1ccc(NC(=O)c2ccco2)cc1 was read as Vaccinia Venus -7.8%, MARV entry inh -13.1%, Vaccinia mCherry -16.1% and LASV entry inh -17.5%.
Cc1ccc(/C=N/n2c(COc3ccccc3)n[nH]c2=S)s1 was read as MARV entry inh 7.6% and LASV entry inh 6.51µM*.
Screening Cc1ccc(OCC(=O)NNC(=O)C(C)Sc2ncnc3sc(C)c(C)c23)cc1 (stereo not drawn) returned MARV entry inh 18.2% and LASV entry inh -1.4%.
Cc1cc(C(=O)NCc2nnc3n2CCN(Cc2ccc(F)cc2F)CC3)c(C)o1 was read as Vaccinia Venus 1.4% and Vaccinia mCherry -1.6%.
